# Source: PubChem BioAssay (several laboratories)
# A selection: hits, their analogues and other compounds. The true share with any hit is near 1.5%.
# MEX-5 binding – MEX-5 zinc finger RNA-binding disruptors – biochemical, C. elegans, fluorescence polarization, MLPCN library, primary screen; MEX-5/FITC-TCR2 RNA binding; hits give low values; activity score (negative = inhibition of binding), % at 10 µM; 300,000 compounds, 0.38% hits; AID 1832, 2009;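 active = inhibition past about -25% in most replicates, and total fluorescence under double the plate's negative control median, limit read from the data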;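 also: 0% = DMSO and -100% = 5 µM competing unlabeled TCR2 RNA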
# EBV gp42 inh – Epstein-Barr virus gp42 inhibitors, primary screen, biochemical, uHTS, fluorescence polarization. Glycoprotein 42 (Epstein-Barr virus (strain AG876)), Q1HVG2. Fluorescence polarization binding assay, mP read-out. inhibition, % (tested at 21.74 µM). 220,000 compounds, 0.42% hits; in the data active = inhibition above about 50%
# Target sequence (Q1HVG2 whole entry, looked up): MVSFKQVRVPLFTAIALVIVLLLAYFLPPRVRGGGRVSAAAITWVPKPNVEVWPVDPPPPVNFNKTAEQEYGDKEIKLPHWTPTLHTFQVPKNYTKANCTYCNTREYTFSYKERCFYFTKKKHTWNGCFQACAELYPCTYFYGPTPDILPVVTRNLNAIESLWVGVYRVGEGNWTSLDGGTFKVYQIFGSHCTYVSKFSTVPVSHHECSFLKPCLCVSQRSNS
# GLD-1 RNA inh – GLD-1/TGE RNA complex disruptors, primary screen, biochemical, fluorescence polarization; Female germline-specific tumor suppressor gld-1 (Caenorhabditis elegans), Q17339; purified GLD-1 + fluorescein TGE RNA; inhibition, % at 5.96 µM; 320,000 compounds, 0.44% hits;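 active = percent inhibition above a per-plate cutoff, the plate mean of test compounds plus 3 SD, cut at about 30% in these data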;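 also: 0% = DMSO wells with GLD-1 and probe and 100% = wells lacking GLD-1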
# Target sequence (Q17339 whole entry, looked up): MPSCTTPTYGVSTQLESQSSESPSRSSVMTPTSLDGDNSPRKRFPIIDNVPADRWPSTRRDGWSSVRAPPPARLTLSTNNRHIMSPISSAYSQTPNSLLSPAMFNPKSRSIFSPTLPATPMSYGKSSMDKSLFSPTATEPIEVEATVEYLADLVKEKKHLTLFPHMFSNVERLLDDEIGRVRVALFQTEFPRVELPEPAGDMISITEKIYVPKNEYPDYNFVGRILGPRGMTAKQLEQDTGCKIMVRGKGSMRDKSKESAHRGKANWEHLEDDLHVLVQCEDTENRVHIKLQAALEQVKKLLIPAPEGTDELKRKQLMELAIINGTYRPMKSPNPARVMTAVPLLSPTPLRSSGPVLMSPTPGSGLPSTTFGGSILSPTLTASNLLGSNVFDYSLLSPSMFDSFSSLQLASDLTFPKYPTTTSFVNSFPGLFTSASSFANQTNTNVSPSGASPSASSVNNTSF
# BCLXL inh – inhibitors of human Bcl-xL, primary screen, biochemical, fluorescence polarization, HTS; Bcl-2-like protein 1 (Homo sapiens), Q07817; GST-Bcl-xL / FITC-Bim BH3 peptide fluorescence polarization; inhibition, % at 10.9 µM; 320,000 compounds, 0.7% hits; AID 2129, 2009;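 active = inhibition above the mean of all tested compounds plus 3 SD, cutoff set per campaign, cut at about 30% in these data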;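 also: 0% = DMSO wells and 100% = unlabeled Bim-BH3 peptide competitor; inhibitors lower millipolarization by displacing the labeled peptide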
# MCL1-BIM inh – inhibitors of MCL1 binding to BIM-BH3, primary screen, biochemical, fluorescence polarization; 320,000 compounds, 0.68% hits; inhibition, % at 10.9 µM; Induced myeloid leukemia cell differentiation protein Mcl-1 (Homo sapiens), Q07820; GST-MCL1 / FITC-Bim-BH3 fluorescence polarization;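 active = inhibition above the mean inhibition of all tested compounds plus 3 SD, set per campaign, cut at about 40% in these data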;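 also: 0% = DMSO wells and 100% = unlabeled Bim-BH3 peptide control; higher means more loss of mP so more displacement of Bim peptide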
# E coli Lon inh – inhibitors of E. coli Lon protease, primary screen, biochemical, fluorescence polarization | inhibition, % at 7.94 µM | purified E. coli Lon protease | 360,000 compounds, 0.42% hits | P0A9M0; in the data active = inhibition above about 13%, passing the limit was not always enough;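 also: 0% = enzyme with probe and DMSO and 100% = no enzyme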
# * hit, by the source's call; · = no result given.
SMILES,MEX-5 binding,EBV gp42 inh,GLD-1 RNA inh,BCLXL inh,MCL1-BIM inh,E coli Lon inh
CC(C)CCC(=O)N1CCC(N2CCC(C(=O)NCc3ccccn3)CC2)CC1,-5.3,·,6.0,16.3,6.7,-6.4
COc1ccc(C(C(=O)NC2CCCC2)N(C(=O)c2ccoc2C)c2cc(C)cc(C)c2)cc1 (stereo not given),1.8,-34.8,1.7,51.7*,6.6,-3.8
N#Cc1ccc(OCC(=O)NCC2(N3CCCCC3)CCCCC2)cc1,-4.0,-18.0,3.7,-0.6,6.1,-4.4
COc1cccc(NCc2cc3c(C(C)(C)C)nn(-c4ccccc4)c3[nH]c2=O)c1,0.6,-19.7,20.1,-0.7,-0.1,-1.9
COc1ccc(C2N(c3ccc(OC)cc3)C(=O)C3CCCN32)cc1 (stereo not given),-2.4,-2.8,7.2,0.6,3.6,5.9
CN1CCN(S(=O)(=O)c2ccc(Nc3cccc(Cl)c3)c([N+](=O)[O-])c2)CC1,·,·,3.5,5.4,2.0,-19.0
CCC/C(C#Cc1ccc(N(C)C)cc1)=C1/c2ccccc2C(=O)N1c1ccccc1,·,·,118.9*,·,·,-163.1
CC(C)(C)C(=O)Nc1nc2cc3c(cc2s1)OCO3,-3.3,-7.8,3.5,5.0,2.2,-3.4
O=C1CCC(=O)c2ccc3c4c(ccc1c24)CC3,·,·,·,·,·,3.9
CNC(=O)c1cn(-c2ccccc2)c(=O)c2ccccc12,-0.5,-13.8,72.2*,72.1*,40.8*,-2.0
CCN1/C(=C2\SC(=S)N(Cc3ccccc3)C2=O)Sc2ccccc21,-25.9*,52.9*,-1.7,3.1,4.0,-2.3
Cc1ccc(-c2cc(-c3ccc(C)o3)nc(N)c2C#N)cc1,-2.1,4.3,38.7*,32.3*,45.4*,-15.8
Oc1ccc2ccccc2c1/C=N/Nc1nnc(-c2ncc[nH]2)c2ccccc12,-34.8*,-42.2,-3.5,29.1,14.2,-5.9
CCOc1ccc(C2C=C(c3ccc(C)cc3)Nc3ncnn32)cc1 (stereo not given),-4.2,2.9,26.0,46.7*,41.4*,·
Cn1c(-c2ccc(C=O)s2)nc2c3ccccc3c3ccccc3c21,46.7,94.0*,-7.6,4.1,-9.8,-26.8
Cc1ccc2occ(CN3CCN(c4ccccc4)CC3)c(=O)c2c1,-1.4,-16.0,-0.5,36.2*,0.2,-5.7
Cc1ccc(C)c(Cn2c(=O)n(CCCC(=O)NCc3ccco3)c(=O)c3ccccc32)c1,-2.6,-0.9,2.0,5.6,-2.8,0.6
COc1c(C(=O)Nc2ccc(Br)cn2)ccc2ccccc12,3.5,·,5.0,56.8*,-0.2,-2.8
COc1ccc(C(=O)c2c(N)sc3c2CCN(C)C3)cc1,-19.9,·,-2.3,32.9*,31.9,-40.6
Cc1ccc(-n2cccc2/C=C2\C(=N)N3N=C(c4ccco4)SC3=NC2=O)cc1,-0.1,67.3*,-14.2,-6.3,18.9,-14.3
O=C1CCC(C(=O)N(CCO)Cc2ccccc2)CN1CCc1cccc(F)c1 (stereo not given),·,·,·,·,·,-1.2
CCC/C=N/NC(=O)C1COc2ccccc2O1 (stereo not given),2.7,-15.6,8.8,97.6*,2.4,5.9
CCN1/C(=C2/SC(=S)N(NC(C)=O)C2=O)Sc2ccccc21,-46.3*,·,·,·,·,-28.1
COC(=O)c1ccc(C)c(NC(=O)CCSc2ccc(Cl)cc2)c1,-1.9,99.4*,7.8,-0.5,-5.7,-16.3
Oc1ccc(-c2cn3ccccc3n2)cc1,-3.4,-11.1,-1.4,-1.8,-3.3,-0.9
SMILES,MEX-5 binding,EBV gp42 inh,GLD-1 RNA inh,BCLXL inh,MCL1-BIM inh,E coli Lon inh
CCOc1ccc(C(=S)NC2CCCCC2)cc1,0.3,-5.9,6.8,4.5,14.3,-1.8
Cc1cc(C(=O)N/N=C2\CC(=O)CC(C)(C)C2)c2ccccc2n1,-4.1,-5.2,63.0*,18.1,21.8,0.9
COc1ccc(NC(=O)Nc2cccc(C(F)(F)F)c2)cn1,-1.4,1.0,21.5,8.9,-1.2,-3.6
O=C(Nc1ccc(Br)cn1)c1cccc2ccccc12,-1.2,·,-3.2,7.8,9.7,0.3
CCOC(=O)c1c(C)[nH]c(O)c1C=Nc1ccc(C(F)(F)F)cc1,-2.7,-6.6,36.8*,-2.2,7.2,2.6
Cc1ccc2c(c1)CC1(CN2C)C(=O)OC2(CCCCC2)OC1=O,-1.7,-11.8,5.2,32.6*,6.4,4.9
COc1cc(/C=C2\CCCc3c2nc2ccccc2c3C(=O)O)cc(Br)c1O,-0.2,·,3.8,6.8,8.4,-5.4
CCC1c2ccc(C)n2CCN1C(=O)Nc1ccccc1OC (stereo not given),-6.1,-7.7,49.9*,49.8*,49.7*,16.4
CC(=C\c1ccccc1)/C=C1/SC(=S)N(CCCC(=O)O)C1=O,-0.6,·,·,·,·,-28.9
COC(=O)[C@@H](N)Cc1ccc(O)c(O)c1,·,·,4.5,9.7,10.5,-6.3
CCc1nc2ccc(C(=O)Nc3cccc(OCC(=O)N(C)C)c3)cn2c1N(CC)CCOC,·,·,·,·,·,5.1
CN(C)[C@@H]1C(=O)C(C(=O)NCN2CCCC2)=C(O)[C@@]2(O)C(=O)C3=C(O)c4c(O)cccc4[C@@](C)(O)C3CC12 (stereo not given in full),·,70.7*,·,·,·,·
CN(C)c1ccc(/C=N/NC(=O)c2cnc3ccccc3c2)cc1,-43.9*,76.0*,-2.5,6.8,4.3,-5.9
COc1cccc(NC(=O)CN(C)C(=O)c2cccc(S(=O)(=O)Nc3ccc(C)cc3)c2)c1,·,·,-0.2,-0.7,-11.0,2.1
CCN1C(=O)/C(=C/N(C)C)c2ccccc21,1.5,-5.1,2.5,-2.1,2.5,-0.6
CCCOc1ccc(N2C(=O)CC(NCCNc3ccc(S(=O)(=O)CC)cc3)C2=O)cc1 (stereo not given),2.4,-14.2,1.9,58.9*,3.9,2.0
O=C(Nc1ccccc1N1CCCCC1)c1ccc(-c2ccc(Cl)cc2)o1,2.2,-5.2,5.6,-0.4,-3.3,6.1
COc1ccc(-c2nnc(Nc3ccc(S(=O)(=O)Nc4nccs4)cc3)c3ccccc23)cc1,1.1,51.8*,·,·,·,-2.8
COc1cc(/C=N/NS(=O)(=O)c2ccc(C)c([N+](=O)[O-])c2)cc([N+](=O)[O-])c1O,-8.1,·,-4.8,5.3,5.0,4.5
COc1cccc(/C(O)=C/c2nc3ccc(C(=O)NCCc4ccc(Cl)cc4)cc3[nH]c2=O)c1,-49.0*,106.9*,·,·,·,-24.6
N#Cc1ccc2ccn(CC(=O)NC3CCCCCC3)c2c1,-2.6,-10.4,5.8,-1.1,-4.8,-3.2
